In PubChem BioAssay (NCATS):
Results filed as inconclusive are left out. The source made the active and inactive calls. The call rests on the fitted dose curve; in most records, active means well fitted curve in the direction sought with a large enough effect; inconclusive means small, poorly fitted or top-dose-only effect, or another doubt; inactive means no such curve, though single readings can be large; an effect the other way counts as inactive or inconclusive.

Key:
[1] = MultiTox-Fluor Cytotoxicity Assay - LYMP1-001 - Dead Cells (AID 946)
In short: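 In this qHTS, 15 uM tetraoctylammonium bromide defined 100% and DMSO defined basal activity. Lymphoblastoid cells (LYMP1-001, 2500 per well) received compound for 16 hr at 37 C before a fluorogenic dead-cell substrate readout at 485/520 nm.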

[2] = MultiTox-Fluor Cytotoxicity Assay - LYMP1-001 - Live Cells (AID 947)
[3] = Cell Viability - LYMP1-002 - Assay at 16 hr (AID 948)
In short: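 Acute cytotoxicity is scored as a concentration-dependent fall in intracellular ATP in a human lymphoblastoid line (LYMP1-002) after 16 hr compound exposure at 37 C, measured by luciferase luminescence.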

[4] = MultiTox-Fluor Cytotoxicity Assay - LYMP1-002 - Live Cells (AID 955);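 further: cells exposed to compound for 16 hours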
In short: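 Human lymphoblastoid LYMP1-002 cells, 2500/well, treated 16 h at 37 C in complete medium. Live-cell protease activity via GF-AFC fluorescence (Ex/Em 405/510) after 60 min reagent incubation; AC50 from Hill fits.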

[5] = MultiTox-Fluor Cytotoxicity Assay - LYMP1-003 - Dead Cells (AID 961);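 further: cells exposed to compound for 16 h at 37 °C; nearly all actives have a fitted effect of over 70% in size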
In short: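 Acute toxicity is scored as increased dead-cell protease activity in human lymphoblastoid LYMP1-003 cells after 16 h compound exposure in complete culture medium. Activity is normalized to DMSO basal and 15 uM tetraoctylammonium bromide as full response.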

[6] = MultiTox-Fluor Cytotoxicity Assay - LYMP1-003 - Live Cells (AID 962);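 further: cells exposed to compound for 16 hours at 37 °C; cytotoxic hits lower the live-cell protease signal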
In short: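 LYMP1-003 lymphoblastoid cells, 2500/well in complete medium, treated 16 h at 37 C; live-cell protease cleavage of GF-AFC read by fluorescence (Ex/Em 405/510) after 60 min reagent; AC50 from Hill fits of concentration-response.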

[7] = Cell Viability - LYMP1-003 - Assay at 24 hr (AID 963)
In short: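 Human lymphoblastoid LYMP1-003 cells, 2500/well, treated 24 h at 37 C in complete medium. Viability read as intracellular ATP by CellTiter-Glo luminescence after 30 min at room temperature; AC50 from Hill-equation fits of qHTS concentration-response.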

[8] = Cell Viability - LYMP1-003 - Assay at 40 hr (AID 964); further: series mostly up to about 92 µM; nearly all actives have a fitted effect of over 60% in size
In short: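 LYMP1-003 human lymphoblastoid cells, 2500/well, preincubated 5 h at 37 C, then treated with compound for 40 h at 37 C. Intracellular ATP read by CellTiter-Glo luminescence after 30 min at room temperature; AC50 from Hill-equation fits.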

[9] = Cell Viability - LYMP2-003 (AID 965);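 further: cells exposed to compounds for 24 h before reading; nearly all actives have a fitted effect of over 50% in size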
In short: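 Acute cytotoxicity is scored as a concentration-dependent drop in intracellular ATP, measured by luciferase luminescence in human lymphoblastoid cells treated for 24 hours at 37 C. AC50 values derive from Hill-equation modelling.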

[10] = Cell Viability - LYMP2-004 (AID 966); further: nearly all actives have a fitted effect of over 65% in size
In short: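 Lymphoblastoid LYMP2-004 cells, 2500 per well, were preincubated for 5 hr and then treated with compound for 24 h at 37 C in complete medium. Viability was read as cellular ATP by CellTiter-Glo luminescence, and AC50 values were taken from Hill fits to concentration-response data.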

[11] = Cell Viability - LYMP2-005 (AID 967); further: series mostly up to about 92 µM
In short: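 qHTS viability screen in LYMP2-005 cells: 24 h at 37 C with compound, ATP luminescence via CellTiter-Glo, AC50 from Hill curves.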

[12] = Cell Viability - LYMP2-009 (AID 968); further: series mostly up to about 92 µM; nearly all actives have a fitted effect of over 55% in size
[13] = Cell Viability - LYMP2-011 (AID 969); further: nearly all actives have a fitted effect of over 60% in size
In short: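 2500 cells/well in complete medium, compound-treated 24 h at 37 C. Viability read as intracellular ATP by CellTiter-Glo luminescence after 30 min at room temperature. AC50 from Hill fits of qHTS concentration-response data.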

[14] = Cell Viability - LYMP2-013 (AID 970); further: series mostly up to about 92 µM; nearly all actives have a fitted effect of over 55% in size
In short: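 Human lymphoblastoid LYMP2-013 cells, 2500/well, treated 24 h at 37 C in complete medium; viability as intracellular ATP by CellTiter-Glo luminescence after 30 min. AC50 from Hill fits of qHTS concentration-response.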

[15] = Cell Viability - LYMP2-015 (AID 971); further: nearly all actives have a fitted effect of over 55% in size
In short: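 LYMP2-015 human lymphoblastoid cells (2500/well) in complete medium, compound-treated 24 h at 37 C; viability read as cellular ATP by CellTiter-Glo luminescence after 30 min at room temperature. AC50 from Hill-equation fits of qHTS concentration-response data.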

[16] = Cell Viability - LYMP2-017 (AID 972); further: series mostly up to about 92 µM; nearly all actives have a fitted effect of over 55% in size
In short: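 LYMP2-017 human lymphoblastoid cells (2500/well) settled 5 hr at 37 C, then exposed to compound 24 hr at 37 C in complete medium. Viability taken as intracellular ATP by CellTiter-Glo luminescence after 30 min at RT; AC50 from Hill fits.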

[17] = Cell Viability - LYMP2-023 (AID 975)
In short: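 LYMP2-023 human lymphoblastoid cells, 2500/well, preincubated 5 hr at 37 C, then compound-treated 24 hr at 37 C in complete medium. CellTiter-Glo luminescence (ATP) after 30 min at room temperature; AC50 from Hill-equation fits; tetraoctylammonium bromide positive control.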

[18] = Cell Viability - LYMP2-002 (AID 977);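 further: series mostly up to about 92 µM; compound exposure lasted 24 h at 37 °C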
In short: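 Human lymphoblastoid LYMP2-002 cells, 2500 per well, exposed to compounds for 24 h at 37 C in complete medium; viability read as intracellular ATP by CellTiter-Glo luminescence, AC50 from Hill fits.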

[19] = Cell Viability - LYMP2-006 (AID 978); further: series mostly up to about 92 µM; nearly all actives have a fitted effect of over 60% in size
In short: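 Concentration-dependent loss of intracellular ATP in a human lymphoblastoid line after 24 hr treatment at 37 C was measured by CellTiter-Glo luminescence, with AC50 values obtained from standard Hill-equation modelling.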

[20] = Cell Viability - LYMP2-007 (AID 979);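 further: cells exposed to compound for 24 h before reading; nearly all actives have a fitted effect of over 60% in size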
In short: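 Human lymphoblastoid LYMP2-007 cells (2500/well) preincubated 5 h at 37 C, then treated 24 h at 37 C in complete medium. Viability by CellTiter-Glo ATP luminescence after 30 min at room temperature; AC50 from Hill fits.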

Measured: Potency

O=C(O)c1cc(N=Nc2ccc([N+](=O)[O-])cc2)ccc1O
inactive: [1] | [2] | [3] | [4] | [5] | [6] | [7] | [8] | [9] | [10] | [11] | [12] | [13] | [14] | [15] | [16] | [17] | [18] | [19] | [20]
